The values below come from article PMC11006913.

Holding throughout (test): PBM; 200 nM protein, PBS
Common to all, as to conditions: dsDNA, one strand shown

Assay [1] concerns the target HESX1 (Homo sapiens, UniProt Q9UBX0 95-180, R165K).
Assay [2] concerns the target SHOX (Homo sapiens, UniProt O15266 103-189).
The next assay addresses ALX4 (Homo sapiens, UniProt Q9H161 200-286, Q225E).
Assay [3] has as its target HESX1 (Homo sapiens, UniProt Q9UBX0 95-180).
In the next assay the target is MSX2 (Homo sapiens, UniProt P35548 130-214, R199I).
The target in assay [4] is ALX3 (Homo sapiens, UniProt O95076 139-225, N203Q).
Assay [5] addresses SHOX (Homo sapiens, UniProt O15266 103-189, R173C).
Assay [6] deals with ALX3 (Homo sapiens, UniProt O95076 139-225).
Assay [7] addresses PROP1 (Homo sapiens, UniProt O75360 56-141).
Assay [8] concerns the target HESX1 (Homo sapiens, UniProt Q9UBX0 95-180, R109Q).
Assay [9] concerns the target PROP1 (Homo sapiens, UniProt O75360 56-141, R99H).
Assay [10] has as its target ALX3 (Homo sapiens, UniProt O95076 139-225, L168Q).
Assay [11] deals with HESX1 (Homo sapiens, UniProt Q9UBX0 95-180, P111T).
The target in assay [12] is ALX3 (Homo sapiens, UniProt O95076 139-225, L168V).
For assay [13], the target named is PROP1 (Homo sapiens, UniProt O75360 56-141, F88S).
The target in assay [14] is HESX1 (Homo sapiens, UniProt Q9UBX0 95-180, F115L).
The target of assay [15] is ALX3 (Homo sapiens, UniProt O95076 139-225, N203S).
Assay [16] addresses ALX1 (Homo sapiens, UniProt Q15699 118-204, L144V).
For assay [17], the target named is ALX1 (Homo sapiens, UniProt Q15699 118-204, L144R).
The target of assay [18] is ALX1 (Homo sapiens, UniProt Q15699 118-204).
Sequence of ALX1 (Homo sapiens, UniProt Q15699 118-204) (Q15699 118-204): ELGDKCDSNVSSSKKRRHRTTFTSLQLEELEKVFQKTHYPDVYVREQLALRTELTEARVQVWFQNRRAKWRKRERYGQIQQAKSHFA

Sequence of ALX3 (Homo sapiens, UniProt O95076 139-225, L168V) (O95076 139-225 L168V): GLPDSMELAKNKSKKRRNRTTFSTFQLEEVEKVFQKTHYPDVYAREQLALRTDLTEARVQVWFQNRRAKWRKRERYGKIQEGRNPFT
Sequence of ALX1 (Homo sapiens, UniProt Q15699 118-204, L144V) (Q15699 118-204 L144V): as the sequence (Q15699 118-204) above, with L27V counted along it
Sequence of HESX1 (Homo sapiens, UniProt Q9UBX0 95-180) (Q9UBX0 95-180): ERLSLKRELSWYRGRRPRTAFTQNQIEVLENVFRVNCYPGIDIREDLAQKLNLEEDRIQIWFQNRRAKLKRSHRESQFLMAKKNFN
Sequence of ALX4 (Q9H161 200-286 Q225E): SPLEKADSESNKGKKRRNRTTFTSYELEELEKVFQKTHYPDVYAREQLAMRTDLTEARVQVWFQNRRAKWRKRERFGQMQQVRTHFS
Sequence of ALX3 (Homo sapiens, UniProt O95076 139-225) (O95076 139-225): as the sequence (O95076 139-225 L168V) above, with V30L counted along it
Sequence of PROP1 (Homo sapiens, UniProt O75360 56-141) (O75360 56-141): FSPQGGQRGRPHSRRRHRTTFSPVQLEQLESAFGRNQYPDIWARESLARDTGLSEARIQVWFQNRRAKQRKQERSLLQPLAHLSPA
Sequence of HESX1 (Homo sapiens, UniProt Q9UBX0 95-180, R109Q) (Q9UBX0 95-180 R109Q): as the sequence (Q9UBX0 95-180) above, with R15Q counted along it
Sequence of SHOX (Homo sapiens, UniProt O15266 103-189) (O15266 103-189): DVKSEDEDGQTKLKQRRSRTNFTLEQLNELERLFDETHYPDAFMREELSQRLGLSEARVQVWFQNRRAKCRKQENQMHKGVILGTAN
Sequence of PROP1 (Homo sapiens, UniProt O75360 56-141, R99H) (O75360 56-141 R99H): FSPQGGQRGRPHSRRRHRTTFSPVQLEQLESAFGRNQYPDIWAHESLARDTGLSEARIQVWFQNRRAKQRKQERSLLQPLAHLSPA
Sequence of HESX1 (Homo sapiens, UniProt Q9UBX0 95-180, P111T) (Q9UBX0 95-180 P111T): as the sequence (Q9UBX0 95-180) above, with P17T counted along it
Sequence of HESX1 (Homo sapiens, UniProt Q9UBX0 95-180, R165K) (Q9UBX0 95-180 R165K): as the sequence (Q9UBX0 95-180) above, with R71K counted along it
Sequence of ALX3 (Homo sapiens, UniProt O95076 139-225, N203Q) (O95076 139-225 N203Q): as the sequence (O95076 139-225 L168V) above, with V30L, N65Q counted along it
Sequence of ALX3 (Homo sapiens, UniProt O95076 139-225, N203S) (O95076 139-225 N203S): as the sequence (O95076 139-225 L168V) above, with V30L, N65S counted along it
Sequence of ALX1 (Homo sapiens, UniProt Q15699 118-204, L144R) (Q15699 118-204 L144R): as the sequence (Q15699 118-204) above, with L27R counted along it
Sequence of PROP1 (Homo sapiens, UniProt O75360 56-141, F88S) (O75360 56-141 F88S): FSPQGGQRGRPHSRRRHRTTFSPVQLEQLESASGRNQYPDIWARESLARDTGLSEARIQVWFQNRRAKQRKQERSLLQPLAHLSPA
Sequence of MSX2 (P35548 130-214 R199I): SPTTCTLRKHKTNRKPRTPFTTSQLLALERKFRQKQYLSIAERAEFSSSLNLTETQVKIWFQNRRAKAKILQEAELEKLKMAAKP
Sequence of ALX3 (Homo sapiens, UniProt O95076 139-225, L168Q) (O95076 139-225 L168Q): as the sequence (O95076 139-225 L168V) above, with V30Q counted along it
Sequence of SHOX (Homo sapiens, UniProt O15266 103-189, R173C) (O15266 103-189 R173C): as the sequence (O15266 103-189) above, with R71C counted along it
Sequence of HESX1 (Homo sapiens, UniProt Q9UBX0 95-180, F115L) (Q9UBX0 95-180 F115L): as the sequence (Q9UBX0 95-180) above, with F21L counted along it

Consider AACAATTA, for which the binding signal is 12 upbm affinity estimate (log intensity, higher = more binding, comparable within an allelic series) in the assay with HESX1 [1]; 11.5 upbm affinity estimate (log intensity, higher = more binding, comparable within an allelic series) with SHOX [2]; 12.8 upbm affinity estimate (log intensity, higher = more binding, comparable within an allelic series) with ALX4; 12.2 upbm affinity estimate (log intensity, higher = more binding, comparable within an allelic series) in the assay with HESX1 [3]; 12.8 upbm affinity estimate (log intensity, higher = more binding, comparable within an allelic series) with MSX2; 8.48 upbm affinity estimate (log intensity, higher = more binding, comparable within an allelic series) in the assay with ALX3 [4]. Moreover, the binding signal in the assay with SHOX [5] was 9.19 upbm affinity estimate (log intensity, higher = more binding, comparable within an allelic series); in the assay with ALX3 [6], 12.2 upbm affinity estimate (log intensity, higher = more binding, comparable within an allelic series); with PROP1 [7], 11.1 upbm affinity estimate (log intensity, higher = more binding, comparable within an allelic series); in the assay with HESX1 [8], 8.73 upbm affinity estimate (log intensity, higher = more binding, comparable within an allelic series); with PROP1 [9] it was 11.2 upbm affinity estimate (log intensity, higher = more binding, comparable within an allelic series); in the assay with ALX3 [10] it was 10.3 upbm affinity estimate (log intensity, higher = more binding, comparable within an allelic series). In addition, the binding signal was 10.6 upbm affinity estimate (log intensity, higher = more binding, comparable within an allelic series) in the assay with HESX1 [11]; 9.75 upbm affinity estimate (log intensity, higher = more binding, comparable within an allelic series) with ALX3 [12]; 7.78 upbm affinity estimate (log intensity, higher = more binding, comparable within an allelic series) with PROP1 [13]; 7.66 upbm affinity estimate (log intensity, higher = more binding, comparable within an allelic series) with HESX1 [14]; 8.6 upbm affinity estimate (log intensity, higher = more binding, comparable within an allelic series) in the assay with ALX3 [15].

For the sequence GGCAGGCC, the binding signal is 6.38 upbm affinity estimate (log intensity, higher = more binding, comparable within an allelic series) in the assay with HESX1 [1]; 6.43 upbm affinity estimate (log intensity, higher = more binding, comparable within an allelic series) with HESX1 [3]; 6.33 upbm affinity estimate (log intensity, higher = more binding, comparable within an allelic series) with ALX1 [16]; 6.11 upbm affinity estimate (log intensity, higher = more binding, comparable within an allelic series) in the assay with ALX1 [17]; 6.29 upbm affinity estimate (log intensity, higher = more binding, comparable within an allelic series) in the assay with HESX1 [8]; 6.43 upbm affinity estimate (log intensity, higher = more binding, comparable within an allelic series) with HESX1 [11]. The binding signal with HESX1 [14] is 6.33 upbm affinity estimate (log intensity, higher = more binding, comparable within an allelic series); in the assay with ALX1 [18] it was 6.33 upbm affinity estimate (log intensity, higher = more binding, comparable within an allelic series).

GTCAATTA: the binding signal with HESX1 [1] is 13.1 upbm affinity estimate (log intensity, higher = more binding, comparable within an allelic series); with SHOX [2] it was 12.4 upbm affinity estimate (log intensity, higher = more binding, comparable within an allelic series); with ALX4, 13.4 upbm affinity estimate (log intensity, higher = more binding, comparable within an allelic series); in the assay with HESX1 [3] it was 13.1 upbm affinity estimate (log intensity, higher = more binding, comparable within an allelic series); with MSX2, 12.6 upbm affinity estimate (log intensity, higher = more binding, comparable within an allelic series); with ALX1 [16], 11.8 upbm affinity estimate (log intensity, higher = more binding, comparable within an allelic series). Further, the binding signal was 8.23 upbm affinity estimate (log intensity, higher = more binding, comparable within an allelic series) in the assay with ALX3 [4]; 9.5 upbm affinity estimate (log intensity, higher = more binding, comparable within an allelic series) with SHOX [5]; 11.4 upbm affinity estimate (log intensity, higher = more binding, comparable within an allelic series) in the assay with ALX1 [17]; 12.5 upbm affinity estimate (log intensity, higher = more binding, comparable within an allelic series) with ALX3 [6]; 11.4 upbm affinity estimate (log intensity, higher = more binding, comparable within an allelic series) in the assay with PROP1 [7]; 9.32 upbm affinity estimate (log intensity, higher = more binding, comparable within an allelic series) in the assay with HESX1 [8]. For the same sequence, the binding signal is 11.8 upbm affinity estimate (log intensity, higher = more binding, comparable within an allelic series) in the assay with PROP1 [9]; 10.7 upbm affinity estimate (log intensity, higher = more binding, comparable within an allelic series) with ALX3 [10]; 11.6 upbm affinity estimate (log intensity, higher = more binding, comparable within an allelic series) in the assay with HESX1 [11]; 10.1 upbm affinity estimate (log intensity, higher = more binding, comparable within an allelic series) in the assay with ALX3 [12]; 7.62 upbm affinity estimate (log intensity, higher = more binding, comparable within an allelic series) in the assay with PROP1 [13]; 7.69 upbm affinity estimate (log intensity, higher = more binding, comparable within an allelic series) with HESX1 [14]. Also, the binding signal was 12.4 upbm affinity estimate (log intensity, higher = more binding, comparable within an allelic series) in the assay with ALX1 [18] and 8.41 upbm affinity estimate (log intensity, higher = more binding, comparable within an allelic series) in the assay with ALX3 [15].

Take ATAATTAG: the binding signal with HESX1 [1] is 13.4 upbm affinity estimate (log intensity, higher = more binding, comparable within an allelic series); with SHOX [2], 13 upbm affinity estimate (log intensity, higher = more binding, comparable within an allelic series); with ALX4 it was 14.2 upbm affinity estimate (log intensity, higher = more binding, comparable within an allelic series); with HESX1 [3], 13.4 upbm affinity estimate (log intensity, higher = more binding, comparable within an allelic series); in the assay with MSX2 it was 13.2 upbm affinity estimate (log intensity, higher = more binding, comparable within an allelic series); with ALX1 [16], 12.3 upbm affinity estimate (log intensity, higher = more binding, comparable within an allelic series). The binding signal is 8.56 upbm affinity estimate (log intensity, higher = more binding, comparable within an allelic series) with ALX3 [4]; 10.3 upbm affinity estimate (log intensity, higher = more binding, comparable within an allelic series) in the assay with SHOX [5]; 11.9 upbm affinity estimate (log intensity, higher = more binding, comparable within an allelic series) with ALX1 [17]; 12.9 upbm affinity estimate (log intensity, higher = more binding, comparable within an allelic series) in the assay with ALX3 [6]; 12.1 upbm affinity estimate (log intensity, higher = more binding, comparable within an allelic series) with PROP1 [7]; 9.82 upbm affinity estimate (log intensity, higher = more binding, comparable within an allelic series) in the assay with HESX1 [8]. In addition, the binding signal with PROP1 [9] was 12.1 upbm affinity estimate (log intensity, higher = more binding, comparable within an allelic series); with ALX3 [10], 11.2 upbm affinity estimate (log intensity, higher = more binding, comparable within an allelic series); in the assay with HESX1 [11], 12 upbm affinity estimate (log intensity, higher = more binding, comparable within an allelic series); in the assay with ALX3 [12], 10.8 upbm affinity estimate (log intensity, higher = more binding, comparable within an allelic series); with PROP1 [13] it was 7.99 upbm affinity estimate (log intensity, higher = more binding, comparable within an allelic series); with HESX1 [14], 8.28 upbm affinity estimate (log intensity, higher = more binding, comparable within an allelic series). Moreover, the binding signal in the assay with ALX1 [18] is 12.9 upbm affinity estimate (log intensity, higher = more binding, comparable within an allelic series); with ALX3 [15], 8.75 upbm affinity estimate (log intensity, higher = more binding, comparable within an allelic series).

In the case of TAATTGCA, the binding signal with HESX1 [1] was 12 upbm affinity estimate (log intensity, higher = more binding, comparable within an allelic series); in the assay with SHOX [2], 11.4 upbm affinity estimate (log intensity, higher = more binding, comparable within an allelic series); with HESX1 [3], 12.1 upbm affinity estimate (log intensity, higher = more binding, comparable within an allelic series); in the assay with MSX2, 13 upbm affinity estimate (log intensity, higher = more binding, comparable within an allelic series); in the assay with SHOX [5] it was 9.1 upbm affinity estimate (log intensity, higher = more binding, comparable within an allelic series); in the assay with PROP1 [7], 11.1 upbm affinity estimate (log intensity, higher = more binding, comparable within an allelic series). Also, the binding signal with HESX1 [8] is 8.74 upbm affinity estimate (log intensity, higher = more binding, comparable within an allelic series); in the assay with PROP1 [9], 11.1 upbm affinity estimate (log intensity, higher = more binding, comparable within an allelic series); in the assay with ALX3 [10] it was 10.2 upbm affinity estimate (log intensity, higher = more binding, comparable within an allelic series); with HESX1 [11], 10.6 upbm affinity estimate (log intensity, higher = more binding, comparable within an allelic series); in the assay with PROP1 [13], 7.7 upbm affinity estimate (log intensity, higher = more binding, comparable within an allelic series); with HESX1 [14], 7.5 upbm affinity estimate (log intensity, higher = more binding, comparable within an allelic series).
